# Rows were chosen to be rich in hits. Some 2.3% of all compounds tested hit in one or more screens of this group.
# M1 PAM – positive allosteric modulators of human M1 muscarinic receptor | AID 588819 | CHO-K1 hM1, Fluo-8 calcium fluorescence, ACh EC20; 0% = ACh EC20, 100% = maximal ACh | P11229 | activation, % at 3 µM | 0.088% of 360,000 active; in the data active = activation above about 19%, passing the limit was not always enough
# Target sequence (P11229 whole entry, looked up): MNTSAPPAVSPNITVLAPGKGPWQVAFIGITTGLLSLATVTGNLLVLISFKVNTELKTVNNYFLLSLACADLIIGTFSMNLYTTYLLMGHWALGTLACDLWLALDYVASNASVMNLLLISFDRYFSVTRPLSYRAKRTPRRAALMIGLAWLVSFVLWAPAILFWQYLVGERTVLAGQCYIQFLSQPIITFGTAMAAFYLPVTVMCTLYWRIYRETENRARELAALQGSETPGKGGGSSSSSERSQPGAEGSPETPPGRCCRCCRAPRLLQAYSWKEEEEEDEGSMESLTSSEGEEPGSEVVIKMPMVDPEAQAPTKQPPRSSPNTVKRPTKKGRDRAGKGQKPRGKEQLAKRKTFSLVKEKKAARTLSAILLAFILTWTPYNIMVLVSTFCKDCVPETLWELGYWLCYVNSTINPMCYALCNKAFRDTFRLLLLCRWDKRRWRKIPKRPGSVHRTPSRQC
# CHO-K1 Ca ag – nonselective activator or artifact in parental CHO-K1 cells. activation, % at 3 µM. AID 602248. 0.48% of 360,000 active. Fluo-8 calcium fluorescence; scaled to maximal ATP response, vehicle zero; in the data active = activation above about 15%;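 also: untransfected CHO-K1 host cells lacking M1 receptor as counterscreen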
# M1 ag – human M1 muscarinic receptor agonism; P11229; CHO-K1 hM1, Fluo-8 calcium fluorescence, agonist mode; 0% DMSO, 100% acetylcholine EC100; activation, % at 3 µM; 0.33% of 360,000 active; AID 588814;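 active = activation above the run's mean compound activation plus 3 SD, cut at about 16% in these data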;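 also: peak over basal fluorescence ratio within a 140 s kinetic read after compound addition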
# M1 PAM parental – counter-screen for M1 PAMs: effect in parental CHO-K1 cells; 0.02% of 360,000 active; ATP EC20, Fluo-8 calcium fluorescence; 0% at ATP EC20, 100% at ATP max; AID 602247; activation, % at 3 µM;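 active = activation above the run cutoff, the mean activation of all test compounds plus 3 SD, cut at about 40% in these data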;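 also: peak over basal fluorescence ratio in a 140 s read after ATP addition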
# CHO-K1 Ca antag – nonselective inhibitor or artifact in parental CHO-K1 cells; ATP-induced calcium, Fluo-8 fluorescence; inhibition, % at 3 µM; 0.6% of 360,000 active; AID 602250;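 active = inhibition above a per-plate cutoff, the plate's mean sample inhibition plus 3 SD, cut at about 24% in these data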
# CHRM1 antagonist – human CHRM1 antagonism; CHO-K1 hM1, Fluo-8 calcium fluorescence, ACh EC80 antagonist; inhibition, % at 3 µM; 1.3% of 360,000 active; AID 588852;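 active = percent inhibition above its own plate's cutoff, namely the mean of that plate's compound wells plus 3 SD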;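 also: peak over basal fluorescence ratio during 140 s after agonist addition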
# Numbers stand for hits; – = inactive; · = no result given.
SMILES,M1 PAM,CHO-K1 Ca ag,M1 ag,M1 PAM parental,CHO-K1 Ca antag,CHRM1 antagonist
CSc1ccccc1OCc1cc(C(=O)N2CCC(c3ccncc3)CC2)no1,–,–,–,–,–,41.1
O=C(O)CC(C(=O)OC1CCCCC1)N1CCOCC1 (stereo not given),–,–,–,–,31.4,–
CCN1CCN(c2ncnc3c2cnn3-c2ccccc2)CC1,–,–,–,–,–,–
FC(F)(F)Sc1ccc(NC(=S)NCc2ccccc2)cc1,–,–,–,–,30.7,39.7
COc1cccc(CN(CCC(=O)O)Cc2cccc(OC)c2)c1,–,–,–,–,–,–
CC1CCCN(CCSc2ccc(Cl)cc2)C1 (stereo not given),–,–,–,–,–,37
COc1ccccc1Nc1c2c(nc3ccccc13)CCC2,–,–,–,–,–,–
COCc1nc2ccccc2n1CCc1ccccc1,–,–,–,–,26.4,–
CS(=O)(=O)N(CC(=O)N1CCc2ccccc2C1)c1ccccc1Br,–,–,–,–,–,–
C/C(=N\NC(=O)CSc1nc(C)cc(C)n1)c1cccc([N+](=O)[O-])c1,–,–,–,41,–,–
O=C1CCN(Cc2ccccc2)N1,–,–,–,–,–,–
Cc1ccc(S(=O)(=O)N2C[C@@H]3[C@H]4CC[C@H](C4)[C@@H]3[C@@H](C)[C@H]2C#N)cc1,–,–,–,–,–,–
CCSC1=NSC2=NC(=O)/C(=C\c3coc4ccccc4c3=O)C(=N)N12,–,58.6,87.1,–,48.3,61.0
CN(C)c1ccc(/C=C/c2nc3ccccc3c(=O)n2-c2ccc(C(=O)O)cc2)cc1,–,17,70,–,–,39
CCCCN(C(=O)COC(=O)CSc1ccc([N+](=O)[O-])cc1)c1c(N)n(CCC)c(=O)[nH]c1=O,–,–,–,–,–,–
Cc1cc(C)cc(NC(=O)Nc2ccc(-n3ccc(C(F)(F)F)n3)cc2)c1,–,–,–,–,–,–
Cc1ccc(-c2c[n+]3c(n2-c2ccccc2)SCC3)cc1,–,–,–,–,–,54.3
CCC(C)Nc1nc2c(c(=O)n(C)c(=O)n2C)n1Cc1ccc(Cl)cc1 (stereo not given),–,–,–,–,–,–
O=C(c1ccc(OC2CCN(CCCc3ccccc3)CC2)cc1)N1CCCC1,–,–,–,–,–,42
COc1ccc2c(c1)N(C[C@H](C)CN(C)C)c1ccccc1S2,–,–,–,–,–,99
CCc1cc(C(=O)Nc2cc(Cl)ccc2N2CCN(C)CC2)sc1C,–,–,–,–,27.6,–
Cc1c2cnn(CC(=O)NCCCN3CCCCC3)c(=O)c2c(C)n1Cc1ccccc1,–,–,–,–,–,–
CC1CCN(CCOCCOc2ccc(Br)cc2Cl)CC1,–,–,–,–,–,45
CN(C)C(=O)c1cc(C(=O)c2c(F)cccc2F)c[nH]1,–,–,–,–,–,–
COC(=O)[C@H](C)NC(=O)Nc1cccc(Br)c1,–,–,–,–,–,–
SMILES,M1 PAM,CHO-K1 Ca ag,M1 ag,M1 PAM parental,CHO-K1 Ca antag,CHRM1 antagonist
CC(=O)NC(c1cccc(F)c1)c1nc(-c2cccc(C(C)C)c2)cs1 (stereo not given),–,–,–,–,–,–
Cc1ccc(NC(=O)c2ccc(Cl)c(S(=O)(=O)N3CCc4ccccc43)c2)nc1,–,–,–,–,–,–
O=C(O)CC(Cc1ccccc1)c1ccc2c(c1)OCO2 (stereo not given),–,–,–,–,32.7,–
Cc1ccccc1NC(=O)Nc1ccc(C(F)(F)F)cc1,–,–,–,–,24.1,–
Cc1ccc(CN2CCC(n3nccc3NC(=O)c3ccccc3C)CC2)o1,–,–,–,–,–,–
CCn1c(SCC(=O)Nc2ccccc2)nnc1-c1cccs1,–,–,–,–,–,–
COc1ccc(CNC(=S)NCc2ccc(Cl)cc2)cc1OC,–,–,–,–,–,–
CC1CN(C(=O)c2ccc(NS(=O)(=O)c3ccc(C(C)(C)C)cc3)cc2)CC(C)O1 (stereo not given),–,25,39,–,–,–
Cc1cccc(C(=O)OCC(=O)c2ccc3c(c2)NC(=O)CO3)c1,–,–,–,–,–,–
CC(C)(C)OC(=O)CNC(=O)c1[nH]cnc1C(=O)NC(c1ccccc1)c1ccccc1,–,–,–,–,–,–
O=C(c1ccco1)N1CCN(Cc2nc3ccc([N+](=O)[O-])cc3c(=O)n2-c2ccccc2F)CC1,–,–,–,–,27.7,–
O=C(O)CCCN1C(=O)NC2NC(=O)NC21 (stereo not given),–,–,–,–,34.4,–
Cc1ccc(C(=O)N2CC(=O)Nc3ccc(F)cc3C2c2ccc(F)cc2)cc1[N+](=O)[O-] (stereo not given),–,–,–,–,–,–
COC(=O)c1ccc(CN2CCN(CC(C)C)C(CCO)C2)cc1 (stereo not given),–,–,–,–,–,35
O=C(c1cc(-c2cccs2)nc2ccccc12)N1CCN(c2ccccc2O)CC1,–,–,–,–,–,32.2
CN(Cc1ccccc1)C(=O)c1cccc(NC(=O)Cc2cccc(NC(=O)C3CCN(C(=O)c4ccccc4)CC3)c2)c1,–,–,–,–,–,–
COc1ccc(NC(=O)CN(C)C(=O)c2cc(-c3ccccc3)nc3ccccc23)cc1,–,–,–,–,–,–
CC(=O)Nc1cccc(/C(C)=N/NC(=O)c2ccc3c(c2)OCO3)c1,–,–,–,–,–,–
O=C(/C=C1\NC2(CCCC2)Cc2ccccc21)C(=O)N/N=C/c1ccc(O)c(O)c1,–,–,16.9,–,–,–
Cc1cccc(NC(=O)c2ccc3nccnc3c2)c1C,–,–,–,–,–,–
Cc1c(CCC(=O)NCCCC(=O)O)c(=O)oc2cc3oc4c(c3cc12)CCCC4,–,–,–,–,–,–
O=C(Nc1ccc(S(=O)(=O)Nc2ncccn2)cc1)c1ccc(Br)o1,–,17.6,–,–,–,–
O=C(CNC(=O)C1CCCCC1)Nc1cc(Cl)ccc1Cl,–,–,–,–,24.8,–
COc1ccc(/C=N/n2c(-c3n[nH]c4c3CCC4)n[nH]c2=S)cc1,–,–,–,–,–,–
CC(C)c1cc(=O)oc2c3c4c(cc12)CCCN4CCC3,–,–,–,–,–,–
CC(=O)Nc1cccc(-n2nnc(SCC(=O)Nc3ccc(F)c(Cl)c3)n2)c1,–,22,–,–,–,–
CCOC(=O)/C=C/C(=O)Nc1ccc(Oc2ccccc2)cc1,–,–,–,–,28.3,–
CC1(C)NC(=S)NC1=S,–,–,–,–,–,–
Cc1c(C)c(C)c(CO/N=C/c2cccs2)c(C)c1C,–,–,–,–,–,–

# From PubChem BioAssay
